# Source: PubChem BioAssay (National Center for Advancing Translational Sciences (NCATS))
# Only a selection was taken, and hits are over-represented in it overall.
# Cycloheximide cs: counter-screen hit for Shiga toxin inhibitors, cycloheximide; cell reporter, cycloheximide protein synthesis inhibition counterscreen; 12% of 300,000 active; AID 2314; max response, %; in the data active means max response mostly above about 13%, no sharp cut-off; inactive means mostly below about 14%; further: read at 38.3 µM for the half of the compounds with a filed dose; 0% is about no effect
# NS1 inh: influenza NS1 inhibition; 0.4% of 270,000 active; AID 2326; Potency, µM (titrated, usually from 46.1 µM), inactives show top-dose activity, positive = more growth; calls by dose curve; further: potency means the concentration at half of the fitted maximal effect; actives are rising curves; nearly all actives have a fitted effect of over 50% in size
#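 Growth recovery, yeast-based: influenza A NS1 expressed in S. cerevisiae causes slow growth, and suppressors are detected by OD600. The parent strain without NS1 is used as positive control.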
# AmpC inh detg: inhibitors of E. coli AmpC beta-lactamase with detergent; AmpC hydrolysis of nitrocefin, absorbance 480 nm, 0.01% Triton; 0.041% of 370,000 active; P00811; AID 485294; Potency, µM (series often up to 114 µM), for inactives: top-dose activity change, negative = inhibition, actives largely listed as inhibitors;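 further: potency means the concentration at half of the fitted maximal effect; 0% = no-compound wells and -100% = no-enzyme wells; nearly all actives have a fitted effect of over 25% in size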
# Target sequence (P00811 whole entry, looked up): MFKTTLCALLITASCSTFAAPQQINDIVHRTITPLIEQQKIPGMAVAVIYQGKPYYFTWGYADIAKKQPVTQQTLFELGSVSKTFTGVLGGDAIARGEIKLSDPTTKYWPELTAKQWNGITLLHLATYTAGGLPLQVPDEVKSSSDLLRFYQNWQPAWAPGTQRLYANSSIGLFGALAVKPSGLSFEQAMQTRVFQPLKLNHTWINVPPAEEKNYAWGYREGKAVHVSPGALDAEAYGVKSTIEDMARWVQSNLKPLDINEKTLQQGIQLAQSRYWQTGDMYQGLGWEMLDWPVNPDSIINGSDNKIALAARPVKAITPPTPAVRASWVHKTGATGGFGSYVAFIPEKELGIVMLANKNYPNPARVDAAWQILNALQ
#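 20 mM phosphate pH 7.0 + 0.01% (detergent screen) or 0.0001% Triton X-100; 5.3 nM AmpC reagent; cpd preinc 15 min RT; nitrocefin (800 uM stock) to start; A480 q20 s × 4 min; Activity was normalised to no-enzyme and no-compound control wells.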
# Shiga inhibitor: blocks Shiga toxin action in Vero cells; Vero cells, Shiga toxin protein synthesis inhibition reporter; inhibition, % at 38.7 µM; 9.2% of 290,000 active; in the data active means inhibition mostly above about 28%, no sharp cut-off; inactive means mostly below about 43%; further: 0% is about no effect
# AmpC inh no detg: blocks E. coli AmpC beta-lactamase in detergent-free assay | P00811 | AmpC nitrocefin hydrolysis, absorbance 480 nm, 0.0001% Triton | Potency, µM (doses to about 57.1 µM), inactives show top-dose activity change, negative = inhibition, hits mostly inhibitors | 0.52% of 330,000 active | AID 485341;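 further: potency means the concentration at half of the fitted maximal effect; plate controls were no compound for no effect and no enzyme for full effect; nearly all actives have a fitted effect of over 20% in size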
#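 AmpC (5.3 nM in the dispensed reagent) in 20 mM phosphate pH 7.0 with 0.01% (detergent screen) or 0.0001% Triton X-100 was preincubated with compounds for 15 min at room temperature. Nitrocefin was then added from an 800 uM solution, and hydrolysis was followed at 480 nm.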
# Starred values were filed as active, the others as inactive; ? = inconclusive; / = not tested or not shown; [ ] = remark or other dose. Unless noted, the call rests on the fitted dose curve; in most records, active means well fitted curve in the direction sought with a large enough effect; inconclusive means small, poorly fitted or top-dose-only effect, or another doubt; inactive means no such curve, though single readings can be large; an effect the other way counts as inactive or inconclusive.
SMILES,Cycloheximide cs,NS1 inh,AmpC inh detg,Shiga inhibitor,AmpC inh no detg
Cc1ccc(-n2nc(C)c3c2OC(N)=C(C#N)C3c2ccco2)cc1 (stereo unspecified),22*,?,-8%,75*,-24%
COC(=O)c1ccc(COc2ccc(/C=N/O)cc2OC)o1,20*,-42%,1%,71*,14%
CCC(=O)Nc1ccc(C(=O)N/N=C/c2ccccc2[N+](=O)[O-])cc1,6,-7%,-12%,12,-23%
Cc1cc(C)cc(NC(=S)NCc2ccc3[nH]c4c(c3c2)CCCC4)c1,-3,24%,-7%,-4,32µM*
NC1=NC2(CCCCC2)n2c(nc3ccccc32)N1,10,5%,-4%,-3,12%
O=C(CSc1ccc2c(c1)OCCO2)Nc1ccc(Br)cc1,-1,-98%,3%,-32,-45%
COc1ccccc1C(=O)COC(=O)c1ccc(N(C)C)cc1,35*,/,0%,94*,-31%
O=C(Nc1ccc2c(c1)OCO2)c1cccc(F)c1,34*,-63%,-5%,75*,/
COc1ccc(Cc2nc3ccc(C(=O)N(C)CCO)cc3o2)cc1,2,1%,6%,-4,-7%
Cc1nc2ccccn2c1-c1csc(NCc2ccco2)n1,15*,-41%,-6%,17,-24%
CCNC(=O)c1cccc(NC(=O)CN2C(=O)NC3(CCCCC3)C2=O)c1,/,/,0%,/,-13%
Cc1cc(=O)n(-c2ccc3ccccc3n2)[nH]1,47*,-56%,1%,51*,-20%
O=C(c1cc(-c2ccc3c(c2)OCO3)on1)N1CCN(c2ccc(F)cc2)CC1,9,-4%,-18%,8,-15%
COc1ccc(CC(=O)Nc2ccc(-c3cn4ccccc4n3)cc2)cc1,25*,-7%,-10%,112*,-12%
O=S(=O)(Nc1nccs1)c1ccc(F)cc1,38*,-2%,-3%,59*,20%
O=C(Nc1ccc([N+](=O)[O-])cc1)N1CCc2ccccc2C1,38*,-71%,-3%,/,-51%
CCSC1=NC2(CCN(C(=O)NC3CCCCC3)CC2)N=C1c1ccc(OC)cc1,/,/,-1%,/,/
CCCc1cc(=O)n2[nH]c(-c3ccc(C)cc3)cc2n1,39*,-7%,-11%,73*,-23%
CCOC(=O)c1cc2ccc(OC)cc2oc1=O,18*,-14%,-7%,66*,-10%
COc1ccc(OC)c(N/C(C)=C/C(=O)c2ccccc2)c1,91*,0%,?,27*,-22%
CCOC(=O)/C=C1\SCC(=O)N1CC(=O)Nc1cc(S(=O)(=O)N(C)C)ccc1C,/,/,/,/,0%
Cc1ccc(S(=O)(=O)N(C)Cc2nc(-c3ccccn3)no2)cc1,-3,-5%,?,-15,-21%
O=C(N/N=C/c1ccc(OC(=O)c2ccccc2Br)cc1)c1ccccn1,-3,7%,4%,-16,3%
CCOc1ccc(-c2cc(-c3nc(-c4ccc(C)cc4)no3)[nH]n2)cc1,/,/,4%,/,/
O=C(Nc1cccnc1Cl)c1cccs1,-1,-7%,-1%,30,-12%
SMILES,Cycloheximide cs,NS1 inh,AmpC inh detg,Shiga inhibitor,AmpC inh no detg
Cc1cccc(N=Nc2c(C)c(C#N)c(O)[nH]c2=O)c1,14*,-1%,8%,8,-13%
C/C(=N/OC(=O)CC(C)C)c1cc(-c2ccc(Cl)cc2)no1,15,-5%,-7%,124*,-1%[2.29 µM]
COc1ccc(C(=O)/C=C2\Sc3ccccc3N2C)cc1,35*,3%,-4%,47,-14%
O=C(C1CCC1)N1CCc2cc(S(=O)(=O)NCCc3ccccc3)ccc21,/,/,1%,/,/
c1cc(CSc2nnc(-c3ccc4c(c3)OCO4)o2)ccn1,44*,-16%,0%,88*,-7%
CCOC(=O)c1c(NC(=O)c2cc(=O)c3c(C)cc(C)cc3o2)sc(C)c1C,/,/,9%,/,/
COCCCN1C(=O)c2ccc(C(=O)NCCc3ccccc3)cc2C1=O,45*,-1%,1%,95*,2%
CCc1ccc(CNC(=O)c2ccc(CSc3nc4ccncc4n3Cc3ccc(OC)cc3)cc2)cc1,/,/,24%,/,/
Cc1cc(C)nc(NC(=O)Nc2ccc(F)cc2F)n1,13*,2%,-5%,17,-14%
COC(=O)C(CCSC)NC(=O)C1CCN(c2ncnc3c2nc2n3CCCCC2)CC1 (stereo unspecified),/,/,15%,/,/
O=C(NCCc1ccc(F)cc1)C1CCCCC1,24*,0%,-10%,42,-3%
CCC(=O)Nc1ccc2c(c1)ncn2-c1ccc(C)cc1,36*,/,-1%,96*,-9%
CSc1cccc(NC(=O)/C=C/c2ccccc2)c1,36*,-36%,?,71*,-33%
Cc1cc(OCC(=O)Nc2c(C(=O)c3ccccc3)oc3ccccc23)cc(C)c1Cl,/,/,20%,/,/
O=C(CSc1nnc(NC(=O)c2ccccc2Cl)s1)Nc1ccc2c(c1)oc1ccccc12,34*,-7%,?,54*,?
CC(C)c1ccc(C(=O)NCCCN(C)C)cc1,-1,12%,-6%,11,-9%
CC(/C=C/c1ccco1)=N\NC(=O)c1cc(C)[nH]n1,3,22%,?,3,32%
O=C(CC1OC(=O)c2ccccc21)Nc1cccc(S(=O)(=O)N2CCCCCC2)c1 (stereo unspecified),0,8%,-14%,-8,?
CCOc1ccc(CCNC(=O)C2CC(=O)N(CCc3ccccc3)C2)cc1OCC (stereo unspecified),-2,-19%,1%,-4,109%
Fc1ccccc1Cc1noc(CN2CCC(OCc3cccnc3)CC2)n1,22*,-1%,3%,59*,-21%
C=C1SC(=Nc2c(C)cc(C)cc2C)N(C(=O)c2sc3ccccc3c2Cl)C12CCCCC2,-3,-6%,-4%,-3,-24%
O=C(O)C1C2C=CC(O2)C1C(=O)Nc1ccc2c(c1)OCCO2 (stereo unspecified),75*,7%,?,132*,-16%
O=C(CN1C(=O)NC2(CCCCCC2)C1=O)c1ccc(OC(F)F)cc1OC(F)F,/,/,-1%,/,-18%
CCOc1ccc(NC(=O)Cn2nnc(C(=O)NCCc3ccccc3)c2N)cc1,/,/,3%,/,/
COc1ccc(C/C(N)=N/OC(=O)c2ccc(Cl)cc2)cc1,21*,/,3%,55*,-11%
SMILES,Cycloheximide cs,NS1 inh,AmpC inh detg,Shiga inhibitor,AmpC inh no detg
O=C(COC(=O)C1=COCCO1)Nc1ccccc1OC(F)F,5,0%,2%,20,-15%
COc1ccc(C(=O)Nc2nc3ccc(S(C)(=O)=O)cc3s2)cc1,7,13%,-8%,9,-35%
CCSc1nc2c([nH]c3ccccc32)c(=O)n1CC,/,/,6%,/,/
O=C(O)c1cc(O)ccc1N=Nc1ccccc1,1,-8%,-4%,22,-12%
Cc1cccc(-c2sc(Nc3ccccc3)n[n+]2-c2ccccc2)c1,/,/,-10%,/,3%
CCOc1ccc(C(Nc2cccnc2)c2cc(Cl)c3cccnc3c2O)cc1 (stereo unspecified),8,13%,-4%,10,10%
